From PubChem BioAssay (NCATS)
Inconclusive results are not listed. Calls of active or inactive are those of the source. Calls come from the whole dose curve; as a rule, active = well fitted curve in the direction sought with a large enough effect; inconclusive = small, poorly fitted or top-dose-only effect, or another doubt; inactive = no such curve, though single readings can be large; an effect the other way counts as inactive or inconclusive.

What was measured:
[1] = target: Calcium and integrin-binding protein 1 (Homo sapiens) (UniProt Q99828); test: Primary qHTS for Identification of Calcium Integrin Binding Protein 1 (CIB1) Competitor (AID 1508620);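 note: GST tagged CIB1 binding a fluorescein labelled alphaIIb integrin peptide tracer; top concentration of the series differs between compounds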
Summary of the method: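 Fluorescence polarization competition: GST-tagged CIB1 (1 uM final) preincubated with compound 15 min at room temperature, then FITC-labelled alphaIIb peptide (100 nM final) added. After 15 min at room temperature, polarization read at Ex 480/Em 540.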

[2] = Primary qHTS for inhibitors of nuclear receptor binding SET domain protein 2 (NSD2) in an isogenic RCH-ACV NSD2 p.E1099K mutant (9B) (AID 1645876); note: nearly all actives have a fitted effect of over 70% in size
[3] = Primary qHTS for inhibitors of nuclear receptor binding SET domain protein 2 (NSD2) in an RCH-ACV wild type WT cells (2C) (AID 1645877); note: nearly all actives have a fitted effect of over 70% in size
% is set by controls: 0 for no effect and ±100 for the full control effect.

Chain of Calcium and integrin-binding protein 1 (Homo sapiens) (Q99828 whole entry, looked up): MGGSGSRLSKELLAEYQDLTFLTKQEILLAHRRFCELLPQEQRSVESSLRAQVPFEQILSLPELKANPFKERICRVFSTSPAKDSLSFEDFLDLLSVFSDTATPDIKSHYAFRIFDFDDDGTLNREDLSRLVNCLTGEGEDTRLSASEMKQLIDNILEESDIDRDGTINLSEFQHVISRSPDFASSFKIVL

C/C=C1/[C@H](O[C@@H]2O[C@H](CO)[C@@H](O)[C@H](O)[C@H]2O)OC=C(C(=O)OC)[C@H]1CC(=O)OCCc1ccc(OC(=O)C[C@@H]2C(C(=O)OC)=CO[C@@H](O[C@@H]3O[C@H](CO)[C@@H](O)[C@H](O)[C@H]3O)/C2=C/C)cc1
inactive: Potency [1] | activity change, negative = viability loss [2] -12% [at 9.23 µM] | activity change, negative = cell killing [3] -15% [at 9.23 µM]

COC(=O)C[C@H]1C(C)(C)[C@H](OC(=O)C(C)C)C2CC3=C4CC(=O)O[C@@H](c5ccoc5)[C@]4(C)CCC3[C@@]1(C)C2=O (some centres undefined)
inactive: Potency [1] | Potency [2] | Potency [3]

CC1=CC(=O)CC(C)(C)C1CCC(C)O[C@@H]1O[C@H](CO)[C@@H](O)[C@H](O)[C@H]1O (some centres undefined)
inactive: Potency [1] | Potency [2] | Potency [3]

CC1=C(CO)C2(C)CCCC(C)(C)C2C(O)C1O (centres undefined)
inactive: Potency [1] | Potency [2] | Potency [3]

OC[C@@]1(O)CO[C@@H](OC[C@H]2O[C@@H](Oc3ccccc3)[C@H](O)[C@@H](O)[C@@H]2O)[C@@H]1O
inactive: Potency [1] | Potency [2] | Potency [3]

C[C@H]1CC[C@H]2[C@@H](C=C[C@@](C)(O)[C@]2(C)C(=O)CCO)C1
inactive: Potency [1] | Potency [2] | Potency [3]

COC(=O)[C@]1(Cc2ccc(O)c(CC=C(C)C)c2)OC(=O)C(O)=C1c1ccc(O)cc1
inactive: Potency [1] | Potency [2] | Potency [3]

CC1=C2CC(C)(C)CC2C(O)C2=C(C1)C(=O)OC2O (centres undefined)
inactive: Potency [1] | Potency [2] | Potency [3]

C/C=C1\[C@H](O[C@@H]2O[C@H](CO)[C@@H](O)[C@H](O)[C@H]2O)OC=C(C(=O)O)[C@H]1CC(=O)OCCc1ccc(O)cc1
inactive: Potency [1] | Potency [2] | Potency [3]

Cc1ncc([N+](=O)[O-])n1C[C@H](O)CN1CCOCC1
inactive: Potency [1] | Potency [2] | Potency [3]

COc1ccc(C2(O)c3ccccc3NC(=O)C2OC)cc1 (centres undefined)
inactive: Potency [1] | Potency [2] | Potency [3]

CC1C(O)C(O)C2C(C(=O)OCCc3ccc(O)cc3)=COC(O[C@@H]3O[C@H](CO)[C@@H](O)[C@H](O)[C@H]3O)C12 (some centres undefined)
inactive: Potency [1] | Potency [2] | Potency [3]

CC1(C)CC[C@]2(C(=O)O[C@@H]3O[C@H](CO)[C@@H](O)[C@H](O)[C@H]3O)CC[C@]3(C)C(=CCC4[C@@]5(C)CC[C@H](O[C@@H]6O[C@H](C(=O)O)[C@@H](O)[C@H](O)[C@H]6OC6OC(CO)C(O)C(O)C6O)C(C)(C)C5CC[C@]43C)[C@@H]2C1 (some centres undefined)
inactive: Potency [1] | activity change, negative = viability loss [2] 0.32% [at 9.23 µM] | activity change, negative = cell killing [3] -5.08% [at 9.23 µM]

COc1cc(/C=C/C(=O)O[C@H]2C[C@@H]3C(C(=O)O)=CO[C@@H](O[C@@H]4O[C@H](CO)[C@@H](O)[C@H](O)[C@H]4O)[C@@H]3[C@H]2C)ccc1O
inactive: Potency [1] | Potency [2] | Potency [3]

C=CCc1ccc(O[C@@H]2O[C@H](CO)[C@@H](O)[C@H](O)[C@H]2O)c(O[C@@H]2O[C@H](CO)[C@@H](O)[C@H](O)[C@H]2O)c1
inactive: Potency [1] | Potency [2] | Potency [3]

CC(=O)O[C@H]1C[C@@H](O)C(C)(C)C2C[C@@H](OC(C)=O)[C@]3(C)C(CC[C@@]4(C)[C@H](c5ccoc5)OC(=O)[C@H]5O[C@]543)[C@]21C (some centres undefined)
inactive: Potency [1] | Potency [2] | Potency [3]

COC(=O)C1=CO[C@@H](O[C@@H]2O[C@H](CO)[C@@H](O)[C@H](O)[C@H]2O)[C@H]2[C@@H]1C=C[C@]21C=C([C@H](C)OC(=O)/C=C/c2ccc(O[C@@H]3O[C@H](CO)[C@@H](O)[C@H](O)[C@H]3O)cc2)C(=O)O1
inactive: Potency [1] | Potency [2] | Potency [3]

COC(=O)C1=CO[C@@H](O[C@@H]2O[C@H](CO)[C@@H](O)[C@H](O)[C@H]2O)/C(=C\CO)[C@@H]1CC(=O)OCCc1ccc(O)cc1
inactive: Potency [1] | Potency [2] | Potency [3]

C=C[C@@](C)(CCC=C(C)C)O[C@@H]1O[C@H](CO[C@@H]2OC[C@H](O)[C@H](O)[C@H]2O)[C@@H](O)[C@H](O)[C@H]1O
inactive: Potency [1] | Potency [2] | Potency [3]

CC(C)C1C(OC(=O)/C=C/c2ccccc2)CC2(C)OC2CCC2(C)OC2C1O (centres undefined)
inactive: Potency [1] | Potency [2] | Potency [3]

O=S(=O)(O)c1ccc(Nc2ncnc3c2ncn3[C@@H]2O[C@H](CO)[C@@H](O)[C@H]2O)cc1
inactive: Potency [1] | Potency [2] | Potency [3]

CC1(C)CCC[C@@]2(C)[C@H]1[C@H](O)C=C(CO)[C@]2(O)CO
inactive: Potency [1] | Potency [2] | Potency [3]

COc1cc([C@H]2OC[C@](O)(Cc3ccc(O[C@@H]4O[C@H](CO)[C@@H](O)[C@H](O)[C@H]4O)c(OC)c3)[C@@H]2CO)ccc1O
inactive: Potency [1] | Potency [2] | Potency [3]
